Source: PubChem BioAssay (several laboratories)
The list is not random: actives were taken first. Their share in the collection is about 2.1%.
APP transl inh: APP translation inhibition; actives 0.82% (n = 190,000); SH-SY5Y APP 5'UTR-luciferase reporter, luminescence; inhibition, % at 2 µM;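 active = inhibition above a set limit, derived from the sample mean plus 3 SD, cut at about 45% in these data; inconclusive = one replicate passes the limit while the other fails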
aSyn 5UTR inh: MLPCN primary screen, SNCA 5' untranslated region; alpha-synuclein 5'UTR reporter, inhibitor activity; inhibition, % (tested at 7.5 µM); actives 0.82% (n = 300,000); AID 1813; in the data active = inhibition above about 60%; inconclusive = no clear call, values can overlap the other calls;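 also: H4 neuroglioblastoma cells stably carrying SNCA 5'UTR luciferase fusion; 0% = DMSO wells and 100% = positive control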
BaF3 tox: reduces parental Ba/F3 cell viability, JAK2V617F counter-screen; actives 1.1% (n = 220,000); CellTiter-Glo ATP luminescence; inhibition, % at 5.6 µM; AID 1486;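 active = inhibition above a per-campaign cutoff, the mean inhibition of all tested compounds plus 3 SD, cut at about 27% in these data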;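 also: 0% = DMSO wells and 100% = JAK Inhibitor I control wells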
Ba/F3 V617F tox: reduce viability of Ba/F3 cells dependent on JAK2V617F; AID 1446; Ba/F3 EpoR-JAK2V617F viability, ATP luminescence; inhibition, % at 5.6 µM; actives 1.1% (n = 220,000);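 active = inhibition above the campaign mean plus 3 SD over all tested compounds, cut at about 24% in these data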;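 also: cytokine-independent growth of Ba/F3 cells driven by EpoR plus mutant JAK2; 0% = DMSO-treated cells and 100% = JAK inhibitor I control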
KLF5 inh: suppresses KLF5 promoter-driven expression; inhibition, % at 5 µM; AID 1700; DLD-1 KLF5 promoter-luciferase reporter, luminescence; actives 0.23% (n = 290,000);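 active = inhibition above a per-plate limit of that plate's mean compound inhibition plus 3 SD, cut at about 60% in these data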;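 also: 0% = DMSO wells and 100% = LY294002 at 200 µM; higher means less KLF5 promoter-driven luciferase light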
IEC-6 tox: counter-screen for KLF5 inhibitors: cytotoxicity in IEC-6 cells | IEC-6 cytotoxicity, luminescence viability | inhibition, % at 5 µM | actives 0.78% (n = 290,000) | AID 1825; in the data active = inhibition above about 22%;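 also: 0% = plate median of test compound wells and 100% = cytotoxic reference compound wells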
Active calls of the source: *; ? = inconclusive; / = no result given.

SMILES	APP transl inh	aSyn 5UTR inh	BaF3 tox	Ba/F3 V617F tox	KLF5 inh	IEC-6 tox
CC[n+]1c(SC)ccc2cc(OC)ccc21	-11.4	-21.8	84.1*	84.9*	-17.6	-5.8
CCOc1ccc(-c2cc(C)[n+](CCO)c(-c3ccc(OCC)cc3)c2)cc1	-4.9	18.5	71.5*	56.6*	-15.8	-0.8
CC(C)c1cc(Br)c(NC(=O)Nc2cccnc2)c(Br)c1	/	-5.5	/	/	-45.9	2.8
CCOc1cccc(CNCCc2c(C)[nH]c3ccc(OC(F)(F)F)cc23)c1O	/	113.4*	/	/	-4.0	12.3
CP(C)(=O)CCC(=O)O	-1.6	3.6	35.9*	11.4	8.1	-7.3
NC(=O)Cn1cc(C(=O)c2ccccc2)c2ccccc21	/	16.8	/	/	-68.4	4.1
Cc1ccc(C2CC(=O)C(C=NCCN3CCN(C(=O)Cc4ccccc4)CC3)=C(O)C2)cc1 (stereo not drawn)	6.7	14.2	0.9	0.7	11.1	-5.4
COc1ccc(/C=N\N=C(N)N)cc1	-6.8	-5.2	0.2	1.1	2.3	1.8
CCCNC1=C(C)C(=O)C2=C(C1=O)C(COC(N)=O)[C@]1(OC)C3NC3CN21 (stereo partly drawn)	/	-20.5	61.8*	82.2*	-12.7	7.7
CC(=O)Nc1ccc(OC(=O)N2CCCCC2)cc1	-1.7	69.5*	1.5	-4.0	-2.9	0.9
CCN1CC=C(c2c[nH]c3ccccc23)CC1	2.3	11.0	72.9*	87.3*	8.6	-5.7
COc1ccc(Cc2nccc3cc(OC)c(OC)cc23)cc1OC	2.5	0.7	27.5*	11.4	-1.1	14.9
CN(C)CCN(C(=O)COc1ccc(Cl)cc1)c1nc2cc3c(cc2s1)OCO3	/	-26.1	/	/	-19.1	-6.8
NC(N)=N/N=C/c1ccc(N2CCOCC2)cc1	4.4	-20.9	71.5*	58.2*	4.1	3.5
CC1Oc2cc3c(-c4c(O)cc(O)c5c(O)c6c(cc45)OC(C)C(C)C6=O)c(O)cc(O)c3c(O)c2C(=O)C1C (stereo not drawn)	/	87.0*	35.1*	96.5*	30.2	-9.0
NC(N)=N/N=C/c1ccc(N(c2ccccc2)c2ccccc2)cc1	/	137.8*	/	/	-47.2	0.3
Cc1ccc(-c2cc(-c3ccc(C)cc3)[n+](-c3ccc(C(=O)O)cc3)c(-c3ccc(C)cc3)c2)cc1	/	-15.7	/	/	/	/
Cc1[nH]c2c(C(F)(F)F)cccc2c1CCN	47.6*	20.7	10.8	4.0	0.3	6.4
CCCCCn1c(=O)c(C(=O)Nc2cnccn2)c(O)c2ccccc21	2.0	98.1*	12.1	0.9	-9.4	-2.0
COc1ccccc1CCNC1C2CC3CC(C2)CC1C3 (stereo not drawn)	20.5	-41.4	6.0	1.9	-6.5	2.0
CC(=O)c1cccc(NC(=O)N2C[C@H]3C[C@@H](C2)c2cccc(=O)n2C3)c1	/	-24.3	/	/	-24.5	4.2
N/C(=N/[N+](=O)[O-])N1CCN(C(=O)Oc2ccc([N+](=O)[O-])cc2)CC1	/	9.7	/	/	-40.0	-1.8
Cn1c(O)c(Cc2cccc(Cl)c2Cl)c(=O)n(C)c1=O	/	-2.1	/	/	-29.8	-0.8
Nc1ccccc1-[n+]1c(-c2ccccc2)cc(-c2ccccc2)cc1-c1ccccc1	/	-20.6	51.8*	48.5*	7.1	10.7
N#Cc1ccc(Cn2cc(C=O)c3ccccc32)cc1	/	49.6	/	/	-13.1	3.2
SMILES	APP transl inh	aSyn 5UTR inh	BaF3 tox	Ba/F3 V617F tox	KLF5 inh	IEC-6 tox
CC12CC[C@H]3[C@@H](CCC4(O)C[C@H](O)CCC34/C=N/NC(=O)c3ccc(O)cc3)C1(O)CCC2C1=CC(=O)OC1 (stereo partly drawn)	/	15.1	-4.9	-1.1	-18.0	0.7
Cc1cc([N+](=O)[O-])c2ccccc2[n+]1[O-]	/	126.7*	105.5*	100.0*	71.1*	100.9*
c1cc2n(c1)-c1c(ccc3c1OCO3)CNC2c1ccc2c(c1)OCO2 (stereo not drawn)	-5.4	0.6	2.0	-1.4	5.2	7.8
O=Cc1cn(Cc2cccc([N+](=O)[O-])c2)c2ccccc12	12.4	94.2*	1.0	-0.3	1.0	3.1
O=C1NC(=O)N(CCc2ccc(F)cc2)C(=O)/C1=C\C=C\c1ccccc1	30.6	/	8.4	0.0	-8.3	0.3
CC12CC[C@H]3[C@@H](CCC4(O)C[C@H](O)CCC34/C=N/NC(=O)Cc3ccccc3)C1(O)CCC2C1=CC(=O)OC1 (stereo partly drawn)	2.5	24.8	-1.9	-4.4	9.8	-1.3
CCOC(=O)c1[nH]c2ccc(OC)cc2c1C(SCC(=O)O)c1ccc(C(F)(F)F)cc1 (stereo not drawn)	/	2.3	/	/	-17.7	-2.2
